Data: PubChem BioAssay AID488789 (Broad Institute, 2010)
Measured potencies and affinities stand elsewhere. Inconclusive results are not listed. Active and inactive are the calls of the source.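 How the source made its calls: active means samples whose fitted half-maximal inhibition concentration is no more than ten times the top valid dose tested; inconclusive means flat response between -70 and -30, or invalid curve fit; inactive means flat within 30 of zero, potency above limit, or signal rising.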

target: Trypsin (Sus scrofa) (UniProt P00761); test: trypsin protease activity blockade – biochemical, quenched peptide fluorescence, cherry-pick, selectivity assay for Rce1 protease inhibitor project, dose response (AID 488789); settings: porcine trypsin, quenched peptide cleavage fluorescence; series mostly up to 10 µM;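 further: more negative means stronger trypsin inhibition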
Sequence (P00761 whole entry, looked up): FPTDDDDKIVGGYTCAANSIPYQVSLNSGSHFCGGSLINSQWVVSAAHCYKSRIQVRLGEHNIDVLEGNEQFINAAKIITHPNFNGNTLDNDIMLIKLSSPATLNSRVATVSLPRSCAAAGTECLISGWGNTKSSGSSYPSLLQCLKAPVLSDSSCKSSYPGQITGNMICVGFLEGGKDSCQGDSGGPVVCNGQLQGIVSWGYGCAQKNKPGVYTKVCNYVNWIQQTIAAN

outcome, inactive:
COc1ccccc1-n1c(-c2ccccc2)c[nH]c1=S
CCN(CC)c1ccc(/C=N/NC(=O)C(O)(c2ccccc2)c2ccccc2)o1
CS(=O)(=O)Nc1ccccc1C(=O)NC1CC2CCC1C2 (stereo not drawn)
CC(=O)c1c(C)oc2ccc(NS(=O)(=O)c3ccc(C(=O)O)cc3)cc12
O=C(O)CCc1ccc(-c2cccs2)n1Cc1ccco1
O=C(c1cn(-c2ccccc2)nc1-c1cccs1)N1CCN(c2ccccc2)CC1
CCN(CC)CCN(Cc1cc2cc3c(cc2[nH]c1=O)OCO3)C(=S)NCc1ccco1
CC1CCN(C(=O)C2CCN(S(=O)(=O)c3ccc(-n4cnnn4)cc3)CC2)CC1
CCn1cc(/C=C(\NC(=O)c2ccccc2F)C(=O)N2CCCC2)c2ccccc21
CCSCCOC(=O)C1=C(C)NC(=O)NC1c1ccccc1 (stereo not drawn)
O=C1CCCC(O)=C1N=Nc1ccc2ncsc2c1
CC(=O)NN1C(=O)c2ccccc2NC1c1ccccc1 (stereo not drawn)
COc1ccc(-n2nc(C(=O)NCC(=O)N3CCC(C)CC3)c3ccccc3c2=O)cc1
O=C(C1=C[C@@H](C2CC2)C[C@@H](OCc2ccc(CO)cc2)O1)N1CCN(Cc2ccccc2)CC1
Nc1nonc1-n1nnc(C(=O)N/N=C/c2ccoc2)c1CSc1ccccc1
CS(=O)(=O)Nc1ccccc1C(=O)NCc1ccccc1Cl
Cc1ccc2c(c1)sc[n+]2Cc1ccccc1
C/C(CC(=O)NCc1ccco1)=N\NC(=O)c1ccc([N+](=O)[O-])cc1Cl
